High-throughput results deposited in PubChem by National Center for Advancing Translational Sciences (NCATS).
Sampled rows, rich in hits. Any-hit rate of the full collection: about 6.1%.
DRD3 antagonist: qHTS of D3 Dopamine Receptor Antagonist: qHTS. D(3) dopamine receptor (Homo sapiens), P35462. D3R cells, DiscoveRx beta-arrestin luminescence, antagonist mode; hits give low values. max response, negative = inhibition, %. hit rate 2.5% among 360,000; in the data active = max response below about -50%; inconclusive = no clear call, values can overlap the other calls; also: % is scaled to controls: 0 for no effect and ±100 for the full control effect
Target sequence (P35462 whole entry, looked up): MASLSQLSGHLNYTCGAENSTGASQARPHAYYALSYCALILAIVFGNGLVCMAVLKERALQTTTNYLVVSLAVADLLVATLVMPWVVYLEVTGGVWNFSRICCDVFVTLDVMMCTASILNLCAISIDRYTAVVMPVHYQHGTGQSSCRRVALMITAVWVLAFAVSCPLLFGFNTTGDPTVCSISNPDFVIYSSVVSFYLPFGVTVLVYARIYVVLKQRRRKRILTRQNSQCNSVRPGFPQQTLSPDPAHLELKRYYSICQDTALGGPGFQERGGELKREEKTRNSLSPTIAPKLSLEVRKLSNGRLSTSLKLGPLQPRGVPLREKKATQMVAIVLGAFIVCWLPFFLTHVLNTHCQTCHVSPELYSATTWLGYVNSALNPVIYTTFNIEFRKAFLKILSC
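Cells expressing the human receptor were seeded at 1500 cells/well, incubated overnight at 37 degrees C in 5% CO2, then exposed to library compounds with dopamine controls for 90 minutes at 37 degrees C before luminescent detection.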
D1 antag: Antagonist of Human D 1 Dopamine Receptor: qHTS. D(1A) dopamine receptor (Homo sapiens), P21728. HEK293 TREx D1 cells, calcium flux, dopamine EC80; hits give low values. activity change, negative = inhibition, % at 10 µM. hit rate 3.2% among 360,000; in the data active = activity change below about -30%; also: % is scaled to controls: 0 for no effect and ±100 for the full control effect
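Inducible Hek293 Trex D1 cells (tetracycline, overnight, 30 C). Calcium dye 30–90 min RT. Antagonist mode: EC80 dopamine added after 180 s compound read.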
D1 agonist: Allosteric Agonists of the Human D1 Dopamine Receptor: qHTS. hit rate 1% among 360,000. D(1A) dopamine receptor (Homo sapiens), P21728. AID 504660, 2011. activation, % at 2 µM. HEK293 T-REx D1 cells, calcium flux, agonist mode; in the data active = activation above about 30%; also: 0% is about no effect
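Tetracycline-induced HEK293 TREx D1 cells, force-coupled to calcium signalling, were dye-loaded with a no-wash calcium kit. Compound was pin-added after a 10 s baseline. Fluorescence was read kinetically at 1 cycle/s for 180 s, with calcium rises flagged as agonism.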
DRD3 agonist: qHTS of D3 Dopamine Receptor Agonist: qHTS; hit rate 0.58% among 410,000; D(3) dopamine receptor (Homo sapiens), P35462; max activation, %; D3R DiscoveRx beta-arrestin cells, luminescence, 90 min; in the data active = max activation above about 30%; also: 0% is about no effect
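Agonist mode: compounds and dopamine controls were applied to plated cells for 90 min at 37 degrees C after an overnight attachment at 1500 cells/well. Luminescent read-out followed 30 - 60 minutes at room temperature with DiscoveRx detection reagent.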
D1 potentiator: Potentiators of Human D1 Dopamine Receptor: qHTS | D(1A) dopamine receptor (Homo sapiens), P21728 | HEK293 TREx D1 cells, calcium flux, dopamine EC20 potentiation | potentiation, % at 10 µM | hit rate 0.036% among 360,000 | AID 504651, 2011; in the data active = potentiation above about 30%; also: 0% is about no effect
* marks the source's active call; other numbers are inactive results; ? = inconclusive; / = no result shown.

SMILES	DRD3 antagonist	D1 antag	D1 agonist	DRD3 agonist	D1 potentiator
COc1ccc(NC(=O)c2ccc(NC(=O)CN3CCN(c4ccc(O)cc4)CC3)cc2)cc1	8	/	/	82*	/
Clc1cccc2c1CCN(Cc1nc(-c3cnccn3)no1)C2	-7	-90*	0	3	-14
CCN(C(=O)COc1ccc(F)cc1Br)c1c(N)n(Cc2ccccc2)c(=O)[nH]c1=O	42	-40*	2	0	-4
COc1ccc(CN2CCc3ccccc3C2)cc1Br	-92*	6	-4	-7	-1
CCOC(=O)c1cnn(-c2ccc(C(=O)Nc3cc(OC)c(OC)c(OC)c3)cc2)c1N	/	-3	0	-12	-2
O=C(CCCCCn1c(=O)c2sccc2n(CC(=O)Nc2cc(C(F)(F)F)ccc2Cl)c1=O)NCc1ccccc1Cl	/	-3	4	-7	1
CCOC(=O)CSc1nc2nc(C)cc(C)n2n1	0	6	-2	1	-3
Cc1ccc(OCCn2nnc3sc4c(c3c2=O)CCC(C(C)(C)C)C4)cc1 (configuration not stated)	/	-1	0	10	6
O=C(Nc1ccc2c(c1)OCCO2)C(CCc1ccccc1)N1CCC(Cc2ccccc2)CC1 (configuration not stated)	-69*	/	/	-14	/
CC(C)N(Cc1ccccc1)S(=O)(=O)c1ccc(Cl)nc1	7	-41*	0	-3	-8
Cc1cccc(/N=C/c2ccccn2)n1	4	/	/	5	/
COc1ccc(-c2noc(N3CCC(C(=O)Nc4ccccc4OC)CC3)n2)cc1	19	-34*	8	4	-4
CCOC(=O)C(NC(=O)c1cccc(Cl)c1)(OCc1ccc(F)cc1)C(F)(F)F (configuration not stated)	-6	-35*	13	11	-3
O=S(=O)(Nc1cc(Sc2ncn[nH]2)c(O)c2ccccc12)c1ccccc1	-100*	9	2	-5	2
CS(=O)(=O)N1CCN(C(=O)c2ccc(Br)s2)CC1	-27	-32*	-2	15	-4
O=C(Nc1nc2c(ccc3ccccc32)s1)c1ccco1	-17	10	1	-5	-10
CCCCN1C(=O)C(O)(c2c[nH]c3ccccc23)c2cc(Br)ccc21 (configuration not stated)	/	5	-1	2	-2
CCc1ccc2c(c1)Sc1ccccc1CC2N1CCN(C)CC1 (configuration not stated)	-116*	/	/	-19	/
CCOc1ccc(C(=O)c2cn(CC(=O)Nc3ccc(F)cc3)c3cc4c(cc3c2=O)OCO4)cc1	/	-2	0	-11	-2
Cn1c(=O)cc(OCCCC(=O)NCCN2CCN(c3ccccc3F)CC2)c2ccccc21	?	6	0	39*	/
Cc1n[nH]c(=S)c2nn(-c3ccccc3)c(C)c12	/	-33*	1	/	-9
Cc1ccc(Cl)cc1NCc1nnc2n1CCCCC2	/	0	0	-3	-2
Cc1ccc(/C=C/c2onc(C)c2S(=O)(=O)N2CCC(C(=O)NCc3ccc(C)o3)CC2)cc1	/	10	11	-13	-3
O=C(Nc1ccc([N+](=O)[O-])cc1)c1ccc(S(=O)(=O)N2CCCC2)cc1	-21	-11	11	-13	-3
CCc1ccc(N2CCN(CCNC(=O)Nc3ccccc3)CC2)cc1	-72*	-6	-4	-16	-7
SMILES	DRD3 antagonist	D1 antag	D1 agonist	DRD3 agonist	D1 potentiator
CC1CC(C)CN(CCOc2cccc(Cl)c2Cl)C1 (configuration not stated)	-71*	-35*	6	16	-5
Cc1ccc(Cl)cc1NC(=O)C1C2CCC(O2)C1C(=O)O (configuration not stated)	-25	-35*	-1	-3	-1
Cc1cc(C)cc(-n2cnc3cc(C(=O)NC4CCCCCC4)ccc32)c1	/	-5	-1	-9	5
Cc1ccc(CONC(=O)c2ccc(C)cc2)cc1	3	-30*	1	-2	-5
CC(OC(=O)c1cccc(-n2cnnn2)c1)C(=O)Nc1cccc(Cl)c1 (configuration not stated)	-5	-36*	8	5	-5
COc1ccccc1Cn1c(C)c(C(=O)NCc2ccc(C#N)cc2)sc1=O	-4	/	/	-6	/
O=C(COc1ccccc1)NNC(=S)NC(=O)c1ccccc1	-11	-4	2	-5	-4
CCOCCCNC(=O)c1ccc(NC(=O)N2CCCCc3ccccc32)cc1	/	-14	1	-6	-5
Cc1nc(NCc2ccccc2)c2cc[nH]c2n1	18	-34*	6	1	-2
CCOc1ccc(NC(=O)CC2C(=O)N(c3ccc(Cl)cc3)C(=O)N2Cc2cccs2)cc1 (configuration not stated)	/	-74*	1	18	-3
CCOC(=O)N1CCc2c(sc(NCc3cccc(F)c3)c2C(=O)Nc2ccc(OC)cc2OC)C1	/	-6	0	-14	2
O=C(NC1CCN(Cc2ccccc2)CC1)c1c(Cl)cccc1Cl	-10	6	4	-9	-1
CSCC[C@H](NC(=O)[C@H](Cc1ccc(OS(=O)(=O)O)cc1)NC(=O)[C@@H](N)CC(=O)O)C(=O)NCC(=O)N[C@@H](Cc1c[nH]c2ccccc12)C(=O)N[C@@H](CCSC)C(=O)N[C@@H](CC(=O)O)C(=O)N[C@@H](Cc1ccccc1)C(N)=O	/	/	/	1	/
Cc1ccc([N+](=O)[O-])c(OCCN2CCC(Cc3ccccc3)CC2)c1	-83*	-55*	27	-33	-13
Cn1c(CCc2ccc(N)cc2)nc2ccccc21	-51*	1	2	-7	-3
O=C(O)CCCCCN1C(=O)/C(=C\c2ccc(-c3ccc(Cl)cc3)o2)SC1=S	-10	2	7	4	-6
O=C(Cc1ccccc1)Nc1ccc(NC(=O)Cc2ccccc2)c(Cl)c1	6	-36*	2	0	0
CCc1nc2ccc(C(=O)Nc3nnc(C)s3)cc2nc1CC	-3	-42*	3	-21	-8
CCOC(=O)C1CCN(Cc2cc(C(C)C)c(O)c(C(C)C)c2)CC1	-69*	-26	2	-15	-4
CC(C)Cc1nnc(NC(=O)CCC(=O)N2CCN(c3ccc([N+](=O)[O-])cc3)CC2)s1	15	0	0	10	-6
CC1(C)[C@H]2CC[C@]1(C)[C@H](O)C2	/	/	/	-8	/
Cn1c(/C(C#N)=C/c2ccc(O)cc2)nc2ccccc21	1	-2	2	3	0
CCCCOc1ccc(S(=O)(=O)N2CCN(c3ccccc3OCC)CC2)cc1	/	-17	9	6	-2
